Assay results reported in PubChem BioAssay (NCI).
This is part of a sample that, as a whole, favours compounds with a hit. Of some 83,000 tested, about 20% had one in any assay.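 The endpoint reported here, percent growth, reads 100 for growth as untreated, 0 for no net growth and -100 for all cells dead.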 A number with no mark means an inactive call. The source made the active and inactive calls. Rule for the calls: active = growth percent below 10; inactive = the rest.

Legend:
Assay in all cases: NCI-60 one-dose screen, 48 h (100 = growth as untreated, 0 = no growth, -100 = all killed)
Settings in all cases: 10 µM
[1] = system: SK-MEL-2 melanoma
[2] = system: EKVX NSCLC
[3] = system: SN12C renal
[4] = system: UO-31 renal
[5] = system: TK-10 renal
[6] = system: ACHN renal
[7] = system: CAKI-1 renal
[8] = system: A498 renal
[9] = system: CCRF-CEM leukemia
[10] = system: MOLT-4 leukemia
[11] = system: SR leukemia
[12] = system: RPMI-8226 leukemia
[13] = system: OVCAR-8 ovarian
[14] = system: OVCAR-5 ovarian
[15] = system: OVCAR-4 ovarian
[16] = system: SK-OV-3 ovarian
[17] = system: IGROV1 ovarian
[18] = system: OVCAR-3 ovarian
[19] = system: HS 578T breast
[20] = system: NCI/ADR-RES ovarian

SMILES | growth [1] | growth [2] | growth [3] | growth [4] | growth [5] | growth [6] | growth [7] | growth [8] | growth [9] | growth [10] | growth [11] | growth [12] | growth [13] | growth [14] | growth [15] | growth [16] | growth [17] | growth [18] | growth [19] | growth [20]
CCOC(=O)N/C(=C1/OCCN1C)[P+](c1ccccc1)(c1ccccc1)c1ccccc1 | 79.9% | 64.3% | 76.6% | 87.2% | 92.1% | 107% | 102% | 115% | 67.5% | 83.7% | 66.6% | 34.2% | 89.3% | 85.1% | 65.4% | 95.1% | 62.5% | 84.7% | 62.4% | 106%
COc1cc(/C=C/C(=O)c2ccc(NC(=O)CSc3nnc(-c4c[nH]c5ccccc45)n3-c3ccccc3)cc2)cc(OC)c1OC | 99.9% | 90.6% | 74.2% | 75% | 117% | 89.3% | 95.7% | 138% | 60.5% | 41.5% | 35.3% | 6.57% (active) | 50.1% | 108% | 93% | 121% | 48.8% | 66% | 93.2% | 96.1%
CCOC(=O)C1=C(N)N(c2ccc(C)cc2)C2=C(C(=O)CC(C)(C)C2)C1c1ccccc1OC (stereo not given) | 110% | 92.2% | 99.6% | 78.7% | 107% | 103% | 97.7% | 102% | 99% | 106% | 92.1% | 96.2% | 110% | 104% | 108% | 103% | 98.6% | 118% | 102% | 99.7%
COc1ccc(C(=O)CSc2nnc(-c3c[nH]c4ccccc34)n2-c2ccccc2)cc1 | 72% | 29.3% | 44.4% | 32.6% | 63.9% | 22.8% | 61.5% | 111% | 82.5% | 82.1% | 79.7% | 72.7% | 15.5% | 77.4% | 0.569% (active) | 66.3% | 60.5% | 53.6% | 15.5% | 16.3%
O=C(Cc1ccc2c(c1)CN(C1CCC(=O)NC1=O)C2=O)NCCc1ccccc1 (stereo not given) | 26% | 67.2% | 8.84% (active) | -10.4% (active) | 45.8% | 48.9% | 63.6% | 1.53% (active) | 10.6% | -13.2% (active) | 53.5% | 45.6% | 4.26% (active) | 37.6% | 10.6% | 28% | 2.99% (active) | 20.1% | -5.24% (active) | 28.4%
Cc1ccc(-c2nc(Nc3ccc(S(N)(=O)=O)cc3)c3ccccc3n2)cc1 | 99.9% | 65.9% | 68.7% | 54.5% | 104% | 42.8% | 36.5% | 61.3% | 25.7% | 11.2% | 14.6% | 29.2% | 63.2% | 68.9% | 61.7% | 114% | 66.7% | 61.9% | 90.1% | 54.7%
COc1ccc(-c2cc(C(=O)N=Nc3c(O)[nH]c4ccc(F)cc34)c3ccccc3n2)cc1 | 128% | 86.4% | 65.5% | 67.6% | 120% | 68.1% | 87.8% | 128% | 44.2% | 21.9% | 22.5% | 72.2% | 59.1% | 88.5% | 52% | 101% | 62.3% | 59.1% | 74% | 61.9%
Cn1cc(/C=N/Nc2ccnc3cc(Cl)ccc23)c2ccccc21 | -72.3% (active) | -85.1% (active) | -59.4% (active) | -90.1% (active) | -72.1% (active) | -92.7% (active) | -85.3% (active) | -80.2% (active) | -35.6% (active) | -32.1% (active) | -25% (active) | -41.4% (active) | -52.7% (active) | -90.5% (active) | -76.4% (active) | -71.2% (active) | -72.3% (active) | -89.8% (active) | -63.7% (active) | -79.8% (active)
Cc1cccc(NC(=O)CSc2nc3ccc(F)cc3c(=O)n2-c2ccc(Cl)cc2)c1C | 73.1% | 75% | 64.1% | 39.6% | 108% | 37.8% | -21.6% (active) | 108% | 94.4% | 81.3% | 61.9% | 88.1% | 32.5% | 90.3% | 67.7% | 56.8% | 53% | 93.9% | 25.7% | 56%
O=C1Nc2ccc(Cl)cc2/C1=C/c1ccc(OCc2ccccn2)cc1 | 111% | 65.7% | 44.5% | 59.6% | 90.1% | 57% | 61.6% | 45.1% | 83.2% | 46.8% | 54.9% | 73.9% | 45.9% | 88.2% | -1.81% (active) | 89.2% | 54.6% | 57.3% | 14.8% | 14.1%
COc1nccnc1NS(=O)(=O)c1ccc(NC2=C(Cl)C(=O)c3nc(C)ccc3C2=O)cc1 | 113% | 88.2% | 99.1% | 74.5% | 132% | 109% | 88.7% | 94% | 97% | 94.8% | 115% | 94.5% | 99.5% | 112% | 86.5% | 91.4% | 113% | 83.2% | 92.8% | 92.4%
Cc1ccc2nc(COc3ccc(C(=O)NNC(=S)NC(=O)c4ccccc4)cc3)[nH]c2c1 | 68.9% | 51.6% | 58.1% | 18.6% | 67.8% | 23.6% | 26.8% | 97.3% | 51.5% | 52.6% | 25.8% | 64.9% | 42.1% | 80.2% | 57.3% | 67.2% | 53.4% | 58.2% | 60.5% | -3.62% (active)
C/C(=C\c1ccc(O)cc1O)c1ccc2ccc(O)cc2[o+]1 | 91.1% | 68.1% | 44.9% | 50.7% | 116% | 45% | 58.5% | 147% | 55.8% | 29.3% | 20.2% | 65.7% | 9.36% (active) | 192% | 74.4% | 103% | 47.8% | 28.7% | 90.2% | 22.1%
OCCCNc1oc(-c2ccccc2)nc1[P+](c1ccccc1)(c1ccccc1)c1ccccc1 | -34.1% (active) | 14.3% | -0.273% (active) | 69.8% | 20.9% | 51% | 58.6% | 22.5% | 10.5% | 6.77% (active) | 1.71% (active) | 4.55% (active) | 8.02% (active) | 26.2% | 16.6% | -4.9% (active) | -19.4% (active) | -8.66% (active) | -13.3% (active) | 95%
O=C(Cn1nc(-c2ccccc2)ccc1=O)NN1C(=O)c2ccccc2C1=O | 104% | 101% | 123% | 85.8% | 105% | 99% | 95.3% | 103% | 102% | 108% | 91.4% | 95.7% | 81.9% | 120% | 94.7% | 117% | 124% | 125% | 73.4% | 91.2%
